The nature of assay [1]: Viability qHTS for spleen associated tyrosine kinase inhibitor (SYKi) naive MV4-11 cells (AID 1963823). Further: nearly all actives have a fitted effect of over 40% in size. In a few lines: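 Compounds were dispensed acoustically onto plates, MV4-11 cells (SYKi-naive) added at 500 per well, and plates incubated 72 hr at 37 C. CellTiter-Glo was added and luminescence measured after 10 min.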
Assay [2] is described as follows: Viability qHTS for spleen associated tyrosine kinase inhibitor (SYKi) drug resistant MV4-11 cells (AID 1963824). Further: nearly all actives have a fitted effect of over 35% in size. Summed up: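 SYK-inhibitor-resistant MV4-11 AML cells were seeded at 500 per well onto compound and cultured 72 hours (37 °C, 5% CO2). CellTiter-Glo was then added, and after 10 min at room temperature, luminescence gave viability.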
A short description of assay [3]: Quantitative highthroughput screen to assess conditional lethalithy of NOMO1 cells grown in RPMI1640 with untreated serum (RPMI+s) (AID 1963876). Further: nearly all actives have a fitted effect of over 35% in size.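 On Viability: 100% = DMSO wells and 0% = empty wells without cells.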 Summed up: (§1)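 Each medium arm—HPLM with 10% dialyzed FBS, or RPMI1640 with 5 mM glucose and 10% untreated or dialyzed FBS—was screened against an 11-point, 3-fold compound titration for 48 h at 37 °C, with CellTiter-Glo luminescence as endpoint.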

Assay [4] is described as follows: Quantitative highthroughput screen to assess conditional lethalithy of NOMO1 cells grown in RPMI1640 with dialyzed fetal bovine serum (RPMI+ds) (AID 1963877). Further: nearly all actives have a fitted effect of over 30% in size.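 On Viability: series mostly up to about 46 µM; 100% = DMSO control wells and 0% = empty wells.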 Summed up: as §1
The nature of assay [5]: Quantitative highthroughput screen to assess conditional lethalithy of NOMO1 cells grown in Human Plasma-Like Medium with dialyzed fetal bovine serum (HPLM+ds) (AID 1963878). Further: nearly all actives have a fitted effect of over 35% in size.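 On Viability: 100% = DMSO wells and 0% = empty wells on each plate.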 In a few lines:
as §1

Assay [6] in a line: Quantitative highthroughput screen to assess conditional lethalithy of P12 Ichikawa cells grown in Human Plasma-Like Medium with dialyzed fetal bovine serum (HPLM+ds) (AID 1963879). Further: nearly all actives have a fitted effect of over 35% in size. On Viability: series mostly up to about 46 µM. Conditions: Potency: viability. Summed up: as §1
Assay [7] can be described thus: Quantitative highthroughput screen to assess conditional lethalithy of P12 Ichikawa cells grown in RPMI1640 with dialyzed fetal bovine serum (RPMI+ds) (AID 1963880). Further: nearly all actives have a fitted effect of over 35% in size.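 On Viability: 100% = DMSO wells and 0% = empty wells on each plate.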 To be noted: Potency: P12-Ichikawa viability. In a few lines:
as §1

A short description of assay [8]: Quantitative highthroughput screen to assess conditional lethalithy of P12 Ichikawa cells grown in RPMI1640 with untreated serum (RPMI+s) (AID 1963881). Further: nearly all actives have a fitted effect of over 35% in size.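 On Viability: series mostly up to about 46 µM; 100% = DMSO wells and 0% = empty wells without cells.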 Conditions: Potency: viability. In a few lines:
as §1

Assay [9] can be described thus: Quantitative highthroughput screen to assess conditional lethalithy of SEM cells grown in RPMI1640 with unreated serum (RPMI+s) (AID 1963883). Further: nearly all actives have a fitted effect of over 35% in size.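 On Viability: 100% = DMSO wells and 0% = empty wells without cells.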 In a few lines:
as §1

The nature of assay [10]: Cellular viability qHTS for adrenocortical cancer (ACC) cell line SW-13 (AID 1963989). Further: nearly all actives have a fitted effect of over 65% in size.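 On activity (max response): cells grown in serum-free medium with ITS supplement; on the % scale 0 is the no-effect control and ±100 the full control effect.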 Conditions: SW-13 ACC cells viability, CellTiter-Glo, 48 h; activity (max response): stronger effect = lower value. Summed up:
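Viability was read as CellTiter-Glo luminescence after 48 h compound treatment (up to 46 uM final) of SW-13 cells grown serum-free; titration curves were fit with a four-parameter logistic model to give IC50 and efficacy.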

Assay [11] can be described thus: Cellular viability qHTS for adrenocortical cancer (ACC) cell line NCI-H295R (AID 1963990). Further: nearly all actives have a fitted effect of over 60% in size. In a few lines:
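CellTiter-Glo ATP luminescence, read 48 h after compound addition, measured viability of NCI-H295R adrenocortical cells grown serum-free with ITS. Final concentrations spanned up to 46 uM. Data normalized to DMSO and doxorubicin, fitted for IC50 and maximal response.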

Assay [12] can be described thus: Quantitative highthroughput screen to assess conditional lethalithy of SEM cells grown in Human Plasma-Like Medium with dialyzed fetal bovine serum (HPLM+ds) (AID 1963882). Further: nearly all actives have a fitted effect of over 35% in size. On Viability: series mostly up to about 46 µM. Summed up:
as §1

Assay [13] is described as follows: Quantitative highthroughput screen to assess conditional lethalithy of SEM cells grown in RPMI1640 with dialyzed fetal bovine serum (RPMI+ds) (AID 1963884). Further: nearly all actives have a fitted effect of over 35% in size.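 On Viability: series mostly up to about 46 µM; 100% = DMSO control wells and 0% = empty wells without cells.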 Summed up: as §1

Molecules are shown by their SMILES. “And” between values parts separate entries of the source, which are not always exact repeats. Equal entries are not always repeated. Inconclusive results are not listed. Some structures have more than one record in an assay (separate samples or runs), and their calls can disagree. The source made the active and inactive calls. The call rests on the fitted dose curve; in most records, active means well fitted curve in the direction sought with a large enough effect; inconclusive means small, poorly fitted or top-dose-only effect, or another doubt; inactive means no such curve, though single readings can be large; an effect the other way counts as inactive or inconclusive.
Potency means the concentration at half of the fitted maximal effect.

For `CCC(C)n1ncn(-c2ccc(N3CCN(c4ccc(OC[C@H]5CO[C@](Cn6cncn6)(c6ccc(Cl)cc6Cl)O5)cc4)CC3)cc2)c1=O` (stereo not given in full), the Potency is 2.88 µM (active) in assay [1] and 1.59 µM (active) in assay [2]. For the same compound, the Potency result in [3], in [4], in assay [5], in assay [6], in [7] and in [8] was “inactive” in each case. In addition, the Potency result in assay [9] and in assay [11] was “inactive” throughout. The activity (max response) in [10] is -10.2% (inactive) and 8.84% (inactive).

For `CCC(C)SSc1ncc[nH]1` (stereo not given), the Potency in assay [1] is 9.34 µM (active); in assay [2], 8.33 µM (active); in assay [3], 18.7 µM (active); in assay [4] it was 23.5 µM (active); in assay [5], 14.8 µM (active); in assay [6] it was 18.7 µM (active). Besides, the Potency was 13.2 µM (active) in [7], 18.7 µM (active) in assay [8] and 20 µM (active) in assay [11].

In the case of `CCCCN(CCCC)CCC(O)c1cc2c(Cl)cc(Cl)cc2c2cc(C(F)(F)F)ccc12` (stereo not given), the Potency is 10.6 µM (active) in assay [1]; 8.41 µM (active) in [2]; 13.2 µM (active) in [8]; 5.8 µM (active) in assay [10]; 5.8 µM (active) in assay [11]. The Potency result in [3], in [4], in assay [5], in assay [6], in [7] and in assay [12] was “inactive” each time.

For `N#Cc1c(C2CCNCC2)cc(-c2c(O)cccc2OCC2CC2)nc1N`, the Potency was 5.9 µM (active) in assay [1], 6.61 µM (active) in assay [2], 28.2 µM (active) in [10] and 11.2 µM (active) in [11]. For the same compound, the Potency result in assay [3], in assay [4], in assay [5], in [6], in [7] and in assay [8] was “inactive” each time.

Turning to `CCc1cccc2c3c([nH]c12)C(CC)(CC(=O)O)OCC3` (stereo not given), the Potency entry in assay [1], in assay [2], in [3], in assay [4], in assay [5] and in assay [6] was “inactive” each time. For the same compound, the Potency result in [7] and in [8] was “inactive” throughout. Also, the activity (max response) in [10] is 7.18% (inactive).

For `COc1cc2c(Oc3ccc(NC(=O)C4(C(=O)Nc5ccc(F)cc5)CC4)cc3F)ccnc2cc1OCCCN1CCOCC1`, the Potency result in [1] was “inactive and 2.6 nM (active)”; in assay [2], 0.0037 µM (active); in assay [3], 11.8 µM (active); in assay [4], 5.9 µM (active); in assay [5] it was 13.2 µM (active); in [6] it was 1.48 µM (active). The Potency in [7] is 1.66 µM (active); in assay [8], 2.35 µM (active); in assay [10], 3.16 µM (active); in assay [11] it was 2.82 µM (active).

On to `Cc1cc(C(C)Nc2ccccc2)c2nc(N3CCOCC3)cc(=O)n2c1` (stereo not given), for which the Potency in [1] was 9.2 µM (active) and 5.9 µM (active); in assay [2], 10.3 µM (active) and 9.34 µM (active). Further, the Potency result in [3], in assay [4], in [5], in assay [6], in assay [7] and in assay [8] was “inactive” throughout. The Potency result in assay [12] and in [11] was “inactive” each time. In [10], the activity (max response) is -14.6% (inactive).

In the case of `CCCc1nc2c(C)cc(-c3nc4ccccc4n3C)cc2n1Cc1ccc(-c2ccccc2C(=O)O)cc1`, the Potency in [1] is 750 nM (active) and inactive. In addition, the Potency entry in assay [2], in assay [3], in assay [4], in [5], in assay [6] and in assay [7] was “inactive” throughout. The Potency result in [12], in [9], in [13] and in [11] was “inactive” in each case. Further, the activity (max response) in [10] is 3.79% (inactive) and 0.0088% (inactive).

With `NC[C@H](O)c1ccc(O)c(O)c1`, the Potency result in assay [1], in assay [2], in [3], in assay [4], in assay [5] and in [6] was “inactive” throughout. Also, the Potency entry in assay [7], in assay [12], in assay [9], in assay [13] and in assay [11] was “inactive” throughout. Further, the activity (max response) in [10] is -12.7% (inactive) and 7.51% (inactive).

As to `O=C(CCCCCCNC(=O)c1cnc(N(c2ccccc2)c2ccccc2)nc1)NO`, the Potency in assay [1] is 2.95 µM (active); in assay [2], 2.35 µM (active); in assay [3] it was 18.7 µM (active); in [4], 16.6 µM (active); in [5], 14.8 µM (active); in assay [6] it was 6.62 µM (active). The Potency is 5.9 µM (active) in assay [7]; 7.43 µM (active) in assay [8]; 7.43 µM (active) in assay [12]; 7.43 µM (active) in [13]; 15.8 µM (active) in [10]; 14.1 µM (active) in assay [11].

For `O=c1cc(N2CCOCC2)oc2c(-c3ccccc3)cccc12`, the Potency is 5.9 µM (active) in assay [1]; “inactive and 9.34 µM (active)” in [2]. Moreover, the Potency entry in [3], in [4], in assay [5], in [6], in [7] and in assay [8] was “inactive” each time. Besides, the Potency entry in [9] and in assay [11] was “inactive” throughout.

For `CCc1cc(C(N)=S)ccn1`, the Potency entry in assay [1], in assay [2], in assay [3], in assay [4], in assay [5] and in assay [8] was “inactive” throughout. In addition, the Potency entry in [11] is “inactive”. Also, the Potency is 14.8 µM (active) in assay [6], 8.33 µM (active) in assay [7], 8.33 µM (active) in assay [9] and 7.43 µM (active) in assay [13]. In addition, the activity (max response) in [10] was 3.73% (inactive) and -4.72% (inactive).

Take `COc1cc2nc(N3CCN(C(=O)C4CCCO4)CC3)nc(N)c2cc1OC` (stereo not given): the Potency result in assay [1], in assay [2], in [3], in assay [4], in assay [5] and in assay [6] was “inactive” in each case. Moreover, the Potency entry in assay [7] and in [8] was “inactive” in each case. In addition, the activity (max response) in [10] is -21% (inactive).

As to `C=C1C(=O)OC(CCCCCCCC)C1C(=O)O` (stereo not given), the Potency result in [1], in [2], in [3], in [4], in assay [5] and in [6] was “inactive” in each case. For the same compound, the Potency entry in assay [7], in assay [8], in assay [9] and in [13] was “inactive” each time. Also, the activity (max response) in assay [10] is -7.15% (inactive).

Turning to `O=C(O)c1ccccc1C(=O)Nc1ccc(-c2ccccc2)cc1`, the Potency result in assay [1], in assay [2], in [3], in assay [4], in assay [5] and in assay [6] was “inactive” in each case. In addition, the Potency entry in assay [7], in assay [8] and in assay [11] was “inactive” each time. Further, in assay [10], the activity (max response) is -5.47% (inactive).

Turning to `O=c1[nH]nc(Sc2ncc([N+](=O)[O-])s2)n1-c1ccc2c(c1)OCCO2`, the Potency in assay [1] is 2.35 µM (active); in assay [2] it was 2.35 µM (active); in [3], 9.35 µM (active); in assay [4], 8.33 µM (active); in [5], 9.35 µM (active); in assay [6], 14.8 µM (active). Besides, the Potency was 9.35 µM (active) in assay [7]; 8.33 µM (active) in assay [8]; 7.43 µM (active) in [9]; 8.33 µM (active) in assay [13]; 6.31 µM (active) in assay [11].

Source of the values: PubChem BioAssay (NCATS).
